Results reported in PubChem BioAssay AID2731 (National Center for Advancing Translational Sciences (NCATS), 2010).
The other results are listed elsewhere or left out. Results filed as inconclusive are left out. Calls follow the shape of the dose curve; as a rule, active = well fitted curve in the direction sought with a large enough effect; inconclusive = small, poorly fitted or top-dose-only effect, or effect the other way, or another doubt; inactive = no such curve, though single readings can be large or run the other way.

Assay: High Content Assay for Compounds that inhibit the Assembly of the Perinucleolar Compartment: PC3M Caspase 3/7 Activation
Conditions: PC3M-GFP caspase 3/7 activation, luminescence, 24 h; series mostly up to 46.1 µM; activity change, positive = activation: at the top concentration
Source text: High Content Assay for Compounds that inhibit the Assembly of the Perinucleolar Compartment NIH Chemical Genomics Center [NCGC] NIH Molecular Libraries Probe Centers Network [MLPCN] MLPCN Grant: MH082371-01A2 Assay Submitter (PI): Sui Huang, Northwestern University, Feinberg School of Medicine, Cell and Molecular Biology, Chicago, Illinois. The perinucleolar compartment (PNC) is a non-membrane-bound nuclear subdomain that is associated with but structurally distinct from the nucleolus. The PNC is a heritable trait, in which the number of PNCs per cell in daughter cells often mimics that of their mother cells. The PNC is heterogeneous in shape, is stable through interphase, disassembles during mitosis, and reassembles in early G1. The PNC is concentrated with newly synthesized RNA polymerase III (pol III) RNAs (MRP RNA, RNAse P H1 RNA, hY RNAs[hY1, 2, 5], Alu RNA, and SRP [7SL] RNA) and RNA binding proteins (nucleolin, PTB, CUG-BP, KSRP, Raver1, Raver2, and Rod). […] Extensive in vitro studies have shown that the PNC is unique to tumor cells and preferentially forms in tumor cells derived from solid tissues. Examination of cancer cell lines from various origins and malignant capacities has shown that PNC prevalence correlates with the malignancy of tumors and has the potential to be developed as a pan-cancer prognostic marker. […] Although the PNC is associated with a DNA locus and a handful of components have been identified, much remains to be investigated regarding the structure and function of the PNC and its mechanistic link to cancer. We have previously shown that PNC prevalence reduction is a valid strategy to identify compounds that can be used to study the structure and function of the PNC. It is necessary, however, to create a screening platform that is able to test a large number of compounds in an automated fashion. Here we report the development and robustness of an automated whole-cell phenotypic image-based screening assay that is capable of identifying such compounds. We conducted a followup assay to measure the effects of the lead candidates on Caspase 3/7 activation using a luminescent Caspase kit (Caspase 3/7 Glo). The highly metastatic PC3M-GFP reporter cell line was used in this study.
Caspase 3/7 Assay 1. Cells at a density of 75-90% confluency in T175 flasks were harvested using 7 ml TrypLE Express cell dissociation reagent. After dissociation (5 minutes room temperature incubation) 10 ml of complete media was added to the TrypLE/cell suspension. The liquid was transferred to a 50 ml Conical tube and cells were pelleted at 1000 RPM for 5 min. Supernatant was removed and cells were resuspended to a final density of 150-200 cells/ul in complete media. 2. Cells were plated in 5 ul volume (2000 cells/well) into 1536 well White solid bottom plates and allowed to recover and adhere at 37 C in a humidified 5% CO2 incubator for 4 hours. 3. After 4 hour incubation, compound libraries (23 nl of […] in columns 5-48) were transferred to the plates in duplicate using a 1536 well pintool. Camptothecin positive control (59 uM final) was added to column 2 and 1:3 dilutions of camptothecin was added to column 3. DMSO negative controls were present in columns 1 and 4. 4. After a 24 hour incubation in the 37 C incubator, all wells were treated with 3 ul of Caspase Glo 3/7 reagent using a multidrop combi dispenser (ThermoFisher). Bubbles that formed during dispensing were removed by spinning the plates for 1 minutre at 1500 RPM on a table top centrifuge. Plates were incubated at room temperature for 5 minutes. 5. Luminescencent signal was detected on a Viewlux CCD based imager (PerkinElmer) with a clear filter and a 30 second integration time. The The PC3M cell line stably expressing the PTB-GFP was provided by Sui Huang of Northwestern University. The media and cell culture reagents were purchased from Invitrogen (Carlsbad, CA). […]

Activity change, positive = activation, inactive:
Cn1c2ccccc2c(=O)c2c(=O)n(Cc3ccco3)c(COc3ccccc3)nc21 17.1%
CC1(c2cccc([N+](=O)[O-])c2)CC(C)(C)N(C(=O)c2ccccc2)c2ccccc21 (stereo unspecified) -7.33%
CCOC(=O)c1c(-c2cccc(C)c2)csc1NC(=O)c1c(-c2ccccc2)noc1C -4.95%
COC(=O)c1ccc(CSc2ccccc2C)o1 -6.23%
N=c1c2c(-c3ccccc3)c(-c3ccccc3)n(Cc3ccccc3)c2ncn1CCCO -2.13%
COC(=O)C1=C(C)N(c2ccc(Br)cc2)C(=O)/C1=C\c1ccco1 -5.24%
